This is a sample that favours compounds with a hit; in the whole collection about 9.2% have one here.
NPC1 promoter act: qHTS Assay for NPC1 Promoter Activators | Huh7 NPC1 promoter luciferase reporter, 24 h | Potency, µM (titrated, usually from 9.22 µM), inactives show at the top dose activation, actives largely listed as activators | hit rate 2.4% among 320,000 | AID 485313, 2010; note: % of control where 0% means no effect; nearly all actives have a fitted effect of over 60% in size
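Compounds in DMSO were transferred onto Huh7 NPC1-luciferase reporter cells pre-incubated 2 h; after 24 h at 37 °C, Amplite reagent was dispensed and luminescence recorded 10 min later.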
ELG1 genotoxic: qHTS screen for small molecules that induce genotoxicity in human embryonic kidney (HEK293T) cells expressing luciferase-tagged ELG1; HEK293T ELG1-luciferase reporter, luminescence, 16 h; Potency, µM (top dose mostly 46 µM), without a hit: top-dose activity change, positive = activation, most hits filed as activators; hit rate 1.3% among 330,000; note: % of control where 0% means no effect; nearly all actives have a fitted effect of over 60% in size
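16 hr compound incubation (37 °C, 5% CO2) of HEK293T cells carrying luciferase-tagged ELG1; luciferase then measured by ONE-Glo luminescence after 30 min at RT.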
Rab9 promoter act: qHTS Assay for Rab9 Promoter Activators | Huh7 Rab9 promoter-luciferase reporter, luminescence, 24 h | hit rate 2.8% among 320,000 | AID 485297, 2010 | Potency, µM (doses to about 9.22 µM), for the others: top-dose activation, negative = inhibition, usual class: activators; note: % of control where 0% means no effect; nearly all actives have a fitted effect of over 60% in size
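Cell-based reporter: Huh7 stable for Rab9 promoter-driven luciferase, plated in reduced-serum medium with 10% FBS at 1500 cells/well, compound-treated 24 h at 37 °C, luminescence read after 10 min reagent.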
SMN2 splice enh: qHTS Assay for Enhancers of SMN2 Splice Variant Expression | HEK293 SMN2-luciferase splicing reporter, luminescence, 30-36 h | Potency, µM (top dose mostly 46.1 µM), inactives show at the highest dose activity change, positive = activation, actives largely listed as activators | hit rate 2.8% among 210,000 | AID 1458, 2008; note: % of control where 0% means no effect; nearly all actives have a fitted effect of over 55% in size
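HEK293 cells carry an SMN2 […]–luciferase reporter in which exon 7 inclusion puts luciferase in frame. Cells were plated 10-12 h before compound addition, then incubated 30-36 h at 37C. ONE-Glo luminescence was read; sodium butyrate at 4.5 mM final served as control.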
ELG1 DNA repair: qHTS screen for small molecules that inhibit ELG1-dependent DNA repair in human embryonic kidney (HEK293T) cells expressing luciferase-tagged ELG1; HEK293T ELG1-luciferase reporter, luminescence, 16 h; DNA damage induced by 5-fluorouridine; Potency, µM (top dose mostly 46.1 µM), inactives show top-dose activity change, negative = inhibition, actives largely listed as inhibitors; hit rate 2.3% among 330,000; AID 504467, 2011; note: % is set by controls: 0 for no effect and ±100 for the full control effect; nearly all actives have a fitted effect of over 55% in size
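HEK293T cells expressing luciferase-tagged ELG1 (2,000/well) received 5-Fluorouridine plus compound or DMSO for 16 hr at 37 °C. Luciferase was read by ONE-Glo luminescence after 30 min at room temperature.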
FLuc modulator: qHTS profiling assay for firefly luciferase inhibitor/activator using purifed enzyme and Km concentrations of substrates (counterscreen for miR-21 project); Luciferin 4-monooxygenase (Photinus pyralis), P08659; purified FLuc, Km substrates, luminescence inhibition; Potency, µM (top dose mostly 57.5 µM), for inactives: at the top dose activity change, negative = inhibition, most hits filed as inhibitors; hit rate 6.9% among 360,000;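 note: plate controls were vehicle for no effect and reference inhibitor for full effect; nearly all actives have a fitted effect of over 55% in size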
Target sequence (P08659 whole entry, looked up): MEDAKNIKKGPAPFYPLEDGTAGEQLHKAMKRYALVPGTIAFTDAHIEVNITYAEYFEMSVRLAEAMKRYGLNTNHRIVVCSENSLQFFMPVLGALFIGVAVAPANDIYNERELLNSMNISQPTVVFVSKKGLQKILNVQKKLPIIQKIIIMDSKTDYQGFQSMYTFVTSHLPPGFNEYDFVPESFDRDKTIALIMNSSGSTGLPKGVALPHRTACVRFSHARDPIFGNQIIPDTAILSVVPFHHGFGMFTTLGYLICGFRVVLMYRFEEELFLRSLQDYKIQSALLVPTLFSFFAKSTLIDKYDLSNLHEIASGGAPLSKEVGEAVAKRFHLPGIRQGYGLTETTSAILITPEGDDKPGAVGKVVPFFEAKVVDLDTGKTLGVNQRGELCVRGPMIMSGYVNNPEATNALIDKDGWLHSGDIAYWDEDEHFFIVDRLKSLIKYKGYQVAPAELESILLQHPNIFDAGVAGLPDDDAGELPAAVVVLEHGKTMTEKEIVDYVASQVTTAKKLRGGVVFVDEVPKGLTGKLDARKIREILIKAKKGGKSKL
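Purified P. pyralis luciferase (10nM final) with 10uM D-luciferin and 10uM ATP (Km levels) in 50mM Tris acetate pH 7.5, 10mM Mg acetate, 0.01% Tween-20, 0.05% BSA; qHTS 6-point titration, ~60 µM downward; luminescence read.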
* hit, by the source's call; [ ] = dose if it differs, or a comment. Calls come from the whole dose curve; as a rule, active = well fitted curve in the direction sought with a large enough effect; inconclusive = small, poorly fitted or top-dose-only effect, or another doubt; inactive = no such curve, though single readings can be large; an effect the other way counts as inactive or inconclusive. Potency is the fitted concentration of half-maximal effect.

For COc1ccc(-n2nc(C(=O)NCC(=O)N3CCN(c4cccc(Cl)c4)CC3)c3ccccc3c2=O)c(OC)c1 the results were NPC1 promoter act -3.1%, ELG1 genotoxic 0.3%, Rab9 promoter act -3.7%, ELG1 DNA repair -14.4% and FLuc modulator 7.57µM*.
Screening CSc1cccc(NC(=O)N2CCN(S(=O)(=O)c3ccc4c(ccn4C)c3)CC2)c1 returned FLuc modulator -4.5%.
For COc1ccc(CN(CC2CCCO2)C(=O)CN2C(=O)C(C)Oc3ccc(C)cc32)cc1OC (stereo not given) the results were NPC1 promoter act -1.4%, ELG1 genotoxic -9.4%, Rab9 promoter act -2.9%, SMN2 splice enh 6.8%, ELG1 DNA repair 8.2µM* and FLuc modulator -1.9%.
O=C(NNc1ccccc1F)C1CCC1 was read as NPC1 promoter act -1.5%, ELG1 genotoxic 9.7%, Rab9 promoter act -1.8%, ELG1 DNA repair 16.4µM* and FLuc modulator -0.2%.
`COc1cc(/C=C2/SC(=O)NC2=O)ccc1OC(=O)c1ccco1` gave NPC1 promoter act -0.4%, ELG1 genotoxic 6.9%, Rab9 promoter act 9.5%, ELG1 DNA repair -1.5% and FLuc modulator 16.9µM*.
COc1ccccc1/C=C\C(=O)OC[C@@H]1CCCN2CCCC[C@H]12 was read as SMN2 splice enh 2.0%.
For CC(=O)Cc1nsc(Nc2ccc(F)cc2)n1 the results were NPC1 promoter act 4.3%, ELG1 genotoxic 11.2%, Rab9 promoter act 19.4%, SMN2 splice enh 23.6%, ELG1 DNA repair inconclusive and FLuc modulator -6.3%.
For Cc1ccc(Nc2nnc(SCC(=O)Nc3ccccc3[N+](=O)[O-])s2)cc1 the results were NPC1 promoter act 6.7%, ELG1 genotoxic 2.5%, Rab9 promoter act 4.7%, SMN2 splice enh 3.3%, ELG1 DNA repair -5.6% and FLuc modulator inconclusive.
For COc1cccc(CNS(=O)(=O)c2ccc3c(c2)C(C(C)C)C(=O)N3)c1 (stereo not given) the results were FLuc modulator -7.0%.
Screening CC(=O)Nc1nonc1-c1nnc(SCC(=O)N(C)c2ccccc2)n1C returned FLuc modulator -6.2%.
`COc1ccc(Nc2nc(-c3cccs3)cs2)c(OC)c1` gave NPC1 promoter act inconclusive, ELG1 genotoxic 5.17µM*, Rab9 promoter act 2.24µM*, ELG1 DNA repair inconclusive and FLuc modulator 4.78µM*.
For Cc1nnc(SCc2nc(-c3ccc(Cl)cc3)no2)n1-c1ccc(F)cc1 the results were SMN2 splice enh 10.7% and FLuc modulator -10.1%.
Screening COc1cc(NC(=O)c2cc(-c3cccc(OC)c3)n[nH]2)cc(OC)c1 returned FLuc modulator 12µM*.
O=C(/C=C/c1ccc2c(c1)OCO2)Nc1nc(-c2ccccc2)cs1 was read as NPC1 promoter act -3.6%, ELG1 genotoxic -5.5%, Rab9 promoter act -2.4%, SMN2 splice enh -61.7%, ELG1 DNA repair 18.4µM* and FLuc modulator 3.01µM*.
For COc1ccc(-n2c(C)c(C)c3c(NCCCO)ncnc32)cc1 the results were NPC1 promoter act inconclusive, ELG1 genotoxic 13.8%, Rab9 promoter act inconclusive, ELG1 DNA repair inconclusive and FLuc modulator inconclusive.
CCc1ccc(NC(=O)c2ccc(F)c(S(=O)(=O)N3CCN(c4ccc(OC)cc4)CC3)c2)cc1 was read as FLuc modulator -2.0%.
Screening CC(=C\c1ccccc1)/C=C1/SC(=S)N(CCC(=O)O)C1=O returned NPC1 promoter act -2.0%, ELG1 genotoxic 4.2%, Rab9 promoter act -4.1%[1.84 µM], ELG1 DNA repair inconclusive and FLuc modulator 21.3µM*.
Screening Cc1cccc(C)c1 returned SMN2 splice enh 4.4%.
`COCCn1c(C)cc(C(=O)COC(=O)c2cccc(O)c2)c1C` gave NPC1 promoter act inconclusive, ELG1 genotoxic inconclusive, Rab9 promoter act inconclusive, ELG1 DNA repair inconclusive and FLuc modulator 0.107µM*.
For CCCCN(C)CCC(=O)Nc1ccc2c(c1)CCC2 the results were NPC1 promoter act -11.5%, ELG1 genotoxic -10.4%, Rab9 promoter act -10.7%, ELG1 DNA repair 14.6µM* and FLuc modulator 1.1%.
`CCN1CCN(C(=O)c2cccc(OC3CCN(S(C)(=O)=O)CC3)c2)[C@@H](C)C1=O` gave NPC1 promoter act -2.3%, ELG1 genotoxic 2.0%, Rab9 promoter act -2.5%, ELG1 DNA repair 1.1% and FLuc modulator 0.1%.
`O=c1cc(-c2ccccc2Cl)oc2ccc([N+](=O)[O-])c(O)c12` gave NPC1 promoter act 0.5%, ELG1 genotoxic 0.1%, Rab9 promoter act -1.5%, SMN2 splice enh -27.1%, ELG1 DNA repair -2.8% and FLuc modulator -9.8%.
CCCCCN1C=CC(=C2C(=O)c3ccccc3C2=O)C=C1 was read as NPC1 promoter act 0.126µM*, ELG1 genotoxic -12.6%, Rab9 promoter act 0.0158µM*, SMN2 splice enh -100.3%, ELG1 DNA repair inconclusive and FLuc modulator 0.0675µM*.
`Cc1cc(C)cc(N2CC(c3nc(-c4cccc(Cl)c4)no3)CC2=O)c1` (stereo not given) gave FLuc modulator -7.2%.
`O=C(COC(=O)c1cc([N+](=O)[O-])ccc1N1CCOCC1)c1ccc(OC(F)F)cc1OC(F)F` gave NPC1 promoter act -3.8%, ELG1 genotoxic -0.3%, Rab9 promoter act 1.6%, ELG1 DNA repair 20.6µM* and FLuc modulator 0.9%.
O=C(/C=C/c1ccc(Cl)c(Cl)c1)N1CCc2ccccc21 was read as NPC1 promoter act 3.16µM*, ELG1 genotoxic inconclusive, Rab9 promoter act 2.82µM*, SMN2 splice enh 7.08µM*, ELG1 DNA repair inconclusive and FLuc modulator inconclusive.
`COc1ccc(NC(=O)c2cnc3sc(N4CCOCC4)nn3c2=O)c(OC)c1` gave FLuc modulator -0.8%.
For COc1cccc(CNC(=O)c2oc3ccc4c(c3c2C)C(=O)CC(C)(C)O4)c1OC the results were SMN2 splice enh 5.7% and FLuc modulator 3.38µM*.

Screens as filed in PubChem.
